What follows are sequences tested on PPARg:RXRa 90nM:30nM, anti-RXR (NR concentration 90 nM, RXRa partner concentration 30 nM) (assay: PBM binding z-score (relative to random genomic background probes); higher = stronger binding; sequences stand for … in GC…GCGATTGACAGCGTAGAATGAAGG).
Outline: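 Antibodies against each partner of ligand-free nuclear receptor dimers (one per run) detected binding on custom Agilent 4×180K protein-binding microarrays after 1 h incubation. The double-stranded probes had 34-nt variable regions carrying direct-repeat seeds, single-nucleotide variants, half-site ablations and random human genomic background sequences. Binding z-scores, from regression-normalized fluorescence, use the random background probes as reference.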

For TCTTCTAGATCAAAGGTTAAGAAAGCCGAAGCCT, which PBM binding z-score is on record?
The PBM binding z-score was 8.51.

For CCTTACGGGTCACGATGTTATAGCACGACGAGCG, which PBM binding z-score is on record?
The PBM binding z-score was 4.59.

How did the PBM binding z-score turn out when GGAATGAGGGCAAAGTTGATAGCATCTGTCGACG was run?
The PBM binding z-score was 8.36.

With TCATATAGGTAATACAGGTGACAGTCGGCATCTA as the sequence, how does the PBM binding z-score read?
Its PBM binding z-score is 3.05.

Which PBM binding z-score does the source give for CCTATTAGTTGACCATAAAGGCAACCGAAGCTCG here?
Its PBM binding z-score is 0.00767.

Which PBM binding z-score does the source give for ATCTCTAGGTAAAGTTCCGTGAAAGATCGATAGA here?
The PBM binding z-score was 0.543.

With CATCGGAGGACAACAGGAGGTCAGAGCTGCCAGA as the sequence, how does the PBM binding z-score read?
Its PBM binding z-score is 0.267.

Which PBM binding z-score does the source give for CGTCAAAGTCCAACTAAGGTAACGTAAAGCACGC here?
The PBM binding z-score was 0.18.

How did the PBM binding z-score turn out when TTGCCTAGGTCATTCAGGGGCCAGTATAGAAAGC was run?
The PBM binding z-score was 1.52.

How did the PBM binding z-score turn out when ATCTCTAGGTAAAGATAGTTCAGCGAATGCAAAT was run?
The PBM binding z-score was 0.368.

How did the PBM binding z-score turn out when ATCTCTAGGTAAGACTCAGTTCAGTGAAGAACGC was run?
Its PBM binding z-score is 0.159.

How did the PBM binding z-score turn out when AAACCAAGGTGATCGTGAGGTCGTTGATACTAAC was run?
The PBM binding z-score was 0.389.

For GTACCAAGGTGAATAGATCGTTGATGAGTAGGCG, which PBM binding z-score is on record?
Its PBM binding z-score is 0.417.

With CCTCGGAGGACAACAGGAGCTCAGAGCTGCCAGA as the sequence, how does the PBM binding z-score read?
Its PBM binding z-score is -0.999.

How did the PBM binding z-score turn out when CAAGCTAGGTCACAGAGGTCAAAGTCCGTGCGTA was run?
The PBM binding z-score was 5.83.

How did the PBM binding z-score turn out when ACTTTTAGTTGACTTAGGGCAACCGATACGACGC was run?
The PBM binding z-score was 0.54.

With TCTATTAGTTGAAGGGTAACCGACGAGTCCGTTT as the sequence, how does the PBM binding z-score read?
Its PBM binding z-score is 3.37.

From the supplement of paper PMC6555819
